The assay concerns the target T1, Methionyl-tRNA synthetase, putative (Leishmania donovani (strain BPK282A1)) (UniProt E9BF75).
T1 sequence (whole entry): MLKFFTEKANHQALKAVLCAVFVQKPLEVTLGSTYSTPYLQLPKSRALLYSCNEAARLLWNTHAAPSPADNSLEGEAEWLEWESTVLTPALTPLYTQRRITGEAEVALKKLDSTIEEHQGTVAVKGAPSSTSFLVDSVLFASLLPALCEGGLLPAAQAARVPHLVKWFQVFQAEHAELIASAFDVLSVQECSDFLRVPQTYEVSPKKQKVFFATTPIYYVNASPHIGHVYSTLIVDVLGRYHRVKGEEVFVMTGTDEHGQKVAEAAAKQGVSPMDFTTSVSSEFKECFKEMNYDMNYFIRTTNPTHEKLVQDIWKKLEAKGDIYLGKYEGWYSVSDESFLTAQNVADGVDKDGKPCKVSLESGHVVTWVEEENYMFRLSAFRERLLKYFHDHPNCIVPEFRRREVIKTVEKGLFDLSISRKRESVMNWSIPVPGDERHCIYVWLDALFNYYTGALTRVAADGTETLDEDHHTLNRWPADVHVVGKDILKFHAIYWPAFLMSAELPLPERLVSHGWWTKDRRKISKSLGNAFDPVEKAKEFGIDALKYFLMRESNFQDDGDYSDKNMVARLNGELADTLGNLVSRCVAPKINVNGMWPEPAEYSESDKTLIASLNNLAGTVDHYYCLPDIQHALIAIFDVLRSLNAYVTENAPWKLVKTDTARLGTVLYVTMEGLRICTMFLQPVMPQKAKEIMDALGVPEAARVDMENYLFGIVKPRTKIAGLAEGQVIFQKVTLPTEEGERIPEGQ
Kind of assay: Leishmania donovani Methionine tRNA synthetase (LdMetRS):v7. Dose response assay. It counts as functional. Also noted: conc 80 nM, time 150 minutes.

Each structure is given as a SMILES string.

Turning to `Cn1ncc2c(NCCCn3cnnc3)nc(Nc3ccc(F)c(F)c3)nc21`, the PXC50 reads like this: (BOTTOM 1.83375179, HILLSLOPE 0.958532355, MAX_EFFECT 86.4608076, TOP 100.0) 4.67; (BOTTOM -0.68283143, HILLSLOPE 0.850398367, MAX_EFFECT 82.59187621, TOP 94.39900943) 4.98; (BOTTOM -3.068523854, HILLSLOPE 0.793433763, MAX_EFFECT 81.54506438, TOP 111.1617786) 4.55.
Consider `Cc1noc(CCNc2nc(Nc3ccc(F)c(F)c3)nc3c2cnn3C)n1`, for which the PXC50 is, setting by setting: (BOTTOM 2.244251311, HILLSLOPE 1.0049242, MAX_EFFECT 73.69439072, TOP 84.09605428) 4.84; (BOTTOM 5.127321336, HILLSLOPE 1.112866852, MAX_EFFECT 63.09012876, TOP 72.94792798) 4.77; (BOTTOM 6.005431852, HILLSLOPE 0.908019528, MAX_EFFECT 65.55819477, TOP 83.02457631) 4.61.
For `NCC1Cc2cc(-c3nccc(N4CCC(O)CC4)n3)cc(Cl)c2O1` (stereo not drawn), the PXC50 runs as follows: (BOTTOM 2.296775574, HILLSLOPE 1.512300698, MAX_EFFECT 82.17821782, TOP 96.63760695) 4.5; (BOTTOM 6.226174125, HILLSLOPE 1.41403245, MAX_EFFECT 85.50724638, TOP 100.0) 4.49; (BOTTOM -3.72600926, HILLSLOPE 1.42983, MAX_EFFECT 83.15412186, TOP 100.0) 4.35.
Consider `Cc1cnc(Nc2ccc(F)c(F)c2)nc1NCCO`, for which the PXC50 is, setting by setting: (BOTTOM 3.101896626, HILLSLOPE 0.807877595, MAX_EFFECT 79.29515419, TOP 94.15227944) 5.03; (BOTTOM 5.769615282, HILLSLOPE 1.014209397, MAX_EFFECT 83.3655706, TOP 87.41572948) 5.22; (BOTTOM -1.22519456, HILLSLOPE 0.709920628, MAX_EFFECT 85.74380165, TOP 105.2657083) 5.
As for `COC(=O)CNc1nc(Nc2ccc(F)c(F)c2)nc2c1cnn2C`, the PXC50 was 5.87 (BOTTOM 3.451309233, HILLSLOPE 1.311155922, MAX_EFFECT 92.63657957, TOP 92.51088835); 5.83 (BOTTOM -7.309973035, HILLSLOPE 0.885022203, MAX_EFFECT 95.56840077, TOP 99.22229829); 5.96 (BOTTOM -8.727655422, HILLSLOPE 0.982384922, MAX_EFFECT 94.42060086, TOP 95.2064332).
With `COc1ccc(C)cc1CN1CCC(c2cc3ncccc3cn2)CC1`, the PXC50 reads like this: (BOTTOM 4.302486836, HILLSLOPE 1.43779927, MAX_EFFECT 88.21490468, TOP 100.0) 4.58; (BOTTOM 8.282667515, HILLSLOPE 1.048150925, MAX_EFFECT 85.90604027, TOP 109.7015184) 4.5; (BOTTOM -10.94583239, HILLSLOPE 1.338598097, MAX_EFFECT 90.27777778, TOP 104.5409309) 4.59.
Consider `C1CCCN(CC2CCCN(Cc3noc(C4CC4)n3)C2)CC1` (stereo not drawn), for which the PXC50 (BOTTOM 4.352296135, HILLSLOPE 1.766055102, MAX_EFFECT 53.69127517, TOP 86.72954931) was 4.1; the PXC50 (BOTTOM 8.24905968, HILLSLOPE 1.172496443, MAX_EFFECT 57.63888889, TOP 100.0) is 4.05; the PXC50 (MAX_EFFECT 48.70017331) was below 4.
Turning to `NCC1Cc2cc(-c3nccc(N4CCC(O)CC4)n3)cc(F)c2O1` (stereo not drawn), the PXC50 is, setting by setting: (BOTTOM 4.57074024, HILLSLOPE 1.301030074, MAX_EFFECT 74.63768116, TOP 104.4144526) 4.29; (BOTTOM 7.212229631, HILLSLOPE 1.389029539, MAX_EFFECT 78.85304659, TOP 100.0) 4.36; (BOTTOM 8.369250909, HILLSLOPE 1.751405643, MAX_EFFECT 88.77887789, TOP 100.0) 4.37.
For `Cc1cnn(CC2CCCN2Cc2nc(C)c3ccccc3n2)c1` (stereo not drawn), the PXC50 was determined as 4.32 (BOTTOM 4.743177934, HILLSLOPE 1.089829687, MAX_EFFECT 75.04332756, TOP 100.0); 4.37 (BOTTOM 12.95021696, HILLSLOPE 2.00591159, MAX_EFFECT 86.80555556, TOP 100.0); 4.63 (BOTTOM -2.883731045, HILLSLOPE 1.436435191, MAX_EFFECT 78.52348993, TOP 84.80947153).
On to `OCCNc1nc(Nc2ccc(F)c(F)c2)ncc1F`, for which the PXC50 by setting is: (BOTTOM 4.80997506, HILLSLOPE 1.016069871, MAX_EFFECT 75.05938242, TOP 103.871029) 4.37; (BOTTOM 6.495032966, HILLSLOPE 1.205723909, MAX_EFFECT 75.53648069, TOP 100.0) 4.33; (BOTTOM -1.721460895, HILLSLOPE 0.874564497, MAX_EFFECT 71.96261682, TOP 100.0) 4.5.
As for `COc1ccc(Oc2nccc3occc23)cc1CN1CCCC1`, the PXC50 is, setting by setting: (BOTTOM 5.268776127, HILLSLOPE 1.354854137, MAX_EFFECT 57.61821366, TOP 100.0) 4.06; (BOTTOM -7.168939731, HILLSLOPE 0.901042745, MAX_EFFECT 51.70068027, TOP 100.0) 4.08; (BOTTOM -7.793188509, HILLSLOPE 1.286586052, MAX_EFFECT 52.89855072, TOP 100.0) 4.09.
`OCCCNc1ccnc(Nc2cccc(C(F)(F)F)c2)n1`: the PXC50 (BOTTOM -1.471323434, HILLSLOPE 0.842843203, MAX_EFFECT 51.77570093, TOP 92.13190163) is 4.16; the PXC50 (BOTTOM -3.274011796, HILLSLOPE 1.62633592, MAX_EFFECT 57.93991416, TOP 100.0) amounted to 4.09; the PXC50 (MAX_EFFECT 49.40617577) is below 4.
For the compound `OCCNc1nc(Nc2cccc(OC(F)(F)F)c2)nc2ccsc12`, the PXC50 is, setting by setting: (BOTTOM -3.252318024, HILLSLOPE 0.711277169, MAX_EFFECT 57.23140496, TOP 100.0) 4.23; (MAX_EFFECT 49.7098646) below 4; (MAX_EFFECT 49.77973568) below 4.
Consider `Cn1ncc2c(NCCO)nc(Cl)nc21`, for which the PXC50 by setting is: (MAX_EFFECT 0.234192037) below 4; (MAX_EFFECT 8.148148148) below 4; (MAX_EFFECT -0.662251656) below 4.
With `Cn1ncc2c(NCCO)nc(Nc3cccc(S(N)(=O)=O)c3)nc21`, the PXC50 is, setting by setting: (MAX_EFFECT 2.127659574) below 4; (MAX_EFFECT 6.392694064) below 4; (MAX_EFFECT 11.50943396) below 4.
For `Cc1cnn(CCNCc2c(C)nn(CCO)c2C)c1`, the PXC50 by setting is: (MAX_EFFECT 2.721088435) below 4; (MAX_EFFECT 5.072463768) below 4; (MAX_EFFECT 8.23117338) below 4.

Source of the values: ChEMBL document CHEMBL3988442, “University of Dundee, Small-Polar-MMV Screening Library” (2021).
